TR SRC2 fluor cs: Texas Red fluorescence interference in TRb-SRC2 counter-screen; TRb/SRC2 Texas Red total fluorescence interference; AID 1479; Potency, µM (doses to about 106 µM), for the others: at the top dose fluorescence change, negative = quenching; actives 0.29% (n = 280,000); active means well fitted curve in either direction with a large enough effect; inconclusive means small, poorly fitted or top-dose-only effect
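Flags fluorescent or light-absorbing compounds by total fluorescence, S + 2P, at 555 nm excitation and 632 nm emission. Mixture: 20 nM Texas Red SRC2 peptide, 0.6 uM human TRb LBD, 1 uM T3, 5% DMSO; compound exposure 5 h at ambient temperature.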
Tau fluor counter: counter-screen for tau fibril formation inhibitors | actives 0.93% (n = 280,000) | AID 1463 | tau K18 P301L Alexa594 fluorescence, heparin fibrillization | Potency, µM (highest dose often 57.7 µM), for the others: top-dose activity change, negative = decrease; further: nearly all actives have a fitted effect of over 55% in size
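Human tau K18 P301L (15 uM unlabeled, 0.24 uM Alexa 594-labeled) in 100 mM sodium acetate pH 7 with 20 uM heparin, 6 hr at 37 C. ThT 30 uM added, 1 hr ambient; Alexa 594 FP and total fluorescence read at 555/632 nm.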
TRb SRC2 PPI: disrupts binding of human TR beta to SRC2. TRbeta-SRC2 peptide binding, fluorescence polarization; receptor liganded with 1 µM T3. Potency, µM (series often up to 106 µM), without a hit: at the highest dose activity change, negative = inhibition, actives largely listed as inhibitors. P10828. actives 0.065% (n = 280,000). AID 1469;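 further: plate controls were bound peptide for no effect and peptide without receptor for full effect; nearly all actives have a fitted effect of over 50% in size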
Target sequence (P10828 whole entry, looked up): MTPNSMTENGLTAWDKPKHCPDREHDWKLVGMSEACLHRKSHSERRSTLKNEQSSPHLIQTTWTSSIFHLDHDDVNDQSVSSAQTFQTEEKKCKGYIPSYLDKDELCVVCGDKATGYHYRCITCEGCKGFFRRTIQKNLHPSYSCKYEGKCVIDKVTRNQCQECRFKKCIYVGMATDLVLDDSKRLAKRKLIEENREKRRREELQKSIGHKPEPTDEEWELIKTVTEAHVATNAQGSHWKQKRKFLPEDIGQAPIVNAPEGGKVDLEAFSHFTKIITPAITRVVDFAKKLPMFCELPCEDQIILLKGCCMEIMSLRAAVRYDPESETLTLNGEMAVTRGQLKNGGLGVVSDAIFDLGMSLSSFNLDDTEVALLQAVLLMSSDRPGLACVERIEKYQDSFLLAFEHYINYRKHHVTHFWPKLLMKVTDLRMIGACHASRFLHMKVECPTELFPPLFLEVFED
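A fluorescence polarization screen tested compounds at multiple concentrations against complex formation between 0.6 uM TRb ligand-binding domain and 20 nM Texas Red SRC2 peptide, with 1 uM T3 present; readout after 5 hr.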
Tau ThT inhib: inhibitors of human tau fibril formation, thioflavin T binding. P10636. recombinant tau K18 P301L (four-repeat tau fragment), heparin-induced fibrillization, ThT fluorescence. actives 2.1% (n = 270,000). Potency, µM (top dose mostly 57.4 µM), for the others: at the highest dose activity, negative = inhibition, hits mostly inhibitors. AID 1460; further: nearly all actives have a fitted effect of over 55% in size
Target sequence (P10636 561-689 P618L limits assumed): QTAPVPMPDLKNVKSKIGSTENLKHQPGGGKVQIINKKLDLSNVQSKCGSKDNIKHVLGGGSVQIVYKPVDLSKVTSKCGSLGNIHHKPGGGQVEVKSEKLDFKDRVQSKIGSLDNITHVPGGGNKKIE
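Heparin-induced fibrillization of the P301L-mutant K18 repeat-domain fragment of human tau was followed by ThT binding in quantitative high-throughput format.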
Tau fibril FP: tau fibrillization inhibition (FP) | P10636 | K18 P301L tau heparin fibrillization, Alexa594 FP, 6 h | Potency, µM (series often up to 57.7 µM), for inactives: at the highest dose activity, negative = inhibition, hits mostly inhibitors | actives 0.39% (n = 280,000) | AID 1468; further: nearly all actives have a fitted effect of over 55% in size
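Compound effects on tau fibrillization are measured by Alexa 594 fluorescence polarization (ex 555, em 632 nm). K18 P301L tau is used at 15 uM with 0.24 uM labeled tracer, and 20 uM heparin induces aggregation over 6 hr at 37 C.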
The depositor's hits bear a star; ? = inconclusive; / = no result shown; [ ] = remark or other dose. Shown are actives, neighbours in structure and some others; about 3.1% of the full set was active somewhere. Unless noted, the call rests on the fitted dose curve; in most records, active means well fitted curve in the direction sought with a large enough effect; inconclusive means small, poorly fitted or top-dose-only effect, or another doubt; inactive means no such curve, though single readings can be large; an effect the other way counts as inactive or inconclusive. Unless noted, on the % scale 0 is the no-effect control and ±100 the full control effect; potency means the concentration at half of the fitted maximal effect.

SMILES | TR SRC2 fluor cs | Tau fluor counter | TRb SRC2 PPI | Tau ThT inhib | Tau fibril FP
COc1cc2c(cc1OC)C(c1ccc(-c3cc(Cl)ccc3Cl)o1)=NCC2 | -0.7% | -4.8% | -1.7% | ? | 5.2%
COc1ccc(/C=C/C(=O)c2cc(Cl)ccc2O)c(OC)c1 | 0.8% | -24.2% | 1.4% | 15.8µM* | -4.8%
COC(=O)c1cc2oc3ccccc3c2n1Cc1ccc(C)cc1 | -7.6% | -12.1% | 0.4% | -9.1% | 2.7%
CCc1ccc(-n2c(-c3ccccc3)c(C)n3c4c(=O)n(C)c(=O)n(C)c4nc23)cc1 | 56.2µM*[quencher] | -16.4% | -17.3% | -9.4% | 7.4%
O=C(Nc1ccccc1)Nc1ncc([N+](=O)[O-])s1 | -5.3% | ? | 1.1% | 17.8µM* | 0.6%
CCOc1cccc2sc(NN)nc12 | -4.0% | 14.1µM*[quencher] | -0.9% | 20µM* | ?
Cc1cccc(C2=NN(c3ccccc3)[C@H](CO)[C@H]2c2ccc(F)cc2)c1 | -0.3% | 31.6µM*[quencher] | 5.2% | ? | ?
CCCCOc1ccc(CNC(=O)c2ccc(NC(=O)N3CCSc4ncccc43)cc2)cc1 | 1.0% | -12.8% | -6.8% | ? | -10.5%
COc1ccccc1NC(=O)c1sc2ncn(Cc3cccc4ccccc34)c(=O)c2c1C | 0.891µM*[quencher] | -5.4% | ? | -5.3% | 13.7%
CC(C)c1nc2n(n1)C1(CCCCC1)[C@@H]1CCCC[C@@H]1N2 | 6.8% | 7.4% | -11.6% | 14.7% | 3.8%
CN=c1scc(C)n1/N=C/c1ccc2c(c1)OCO2 | -3.4% | ? | 4.3% | 11.2µM* | 3.0%
CN1C2CCC1/C(=C\c1ccccc1)C(=O)/C2=C\c1ccccc1 | -3.3% | -25.0% | 7.4% | 15.8µM* | ?
COc1ccc(OCC(=O)NC2CC(=O)N(c3cccc(OC)c3)C2)cc1 (stereo not given) | 0.5% | -9.5% | -2.2% | -6.1% | -11.0%
Cc1[nH]nc2c1C(c1ccc(F)cc1)C(C#N)=C(N)O2 (stereo not given) | -2.7% | -2.0% | -0.9% | 1.5% | -1.0%
COc1ccc(NC(=O)c2ccc(NCCCN3CCOCC3)c([N+](=O)[O-])c2)cc1 | -7.7% | -21.1% | -17.8% | 15.8µM* | 13.0%
CC(C)c1ccc(NC(=S)Nc2ccc3cn[nH]c3c2)cc1 | -1.1% | -25.1% | 1.4% | ? | 3.4%
CCOc1ccccc1N1CCN(C2=C(NS(=O)(=O)c3cccs3)C(=O)c3ccccc3C2=O)CC1 | -2.4% | 12.6µM*[quencher] | -3.0% | 8.91µM* | ?
O=C(c1cccs1)c1no[n+]([O-])c1C(=O)c1cccs1 | -0.7% | ? | -2.9% | ? | ?
CC(=O)c1ccc(OC(=O)CCc2nc3ccccc3s2)cc1 | 0.5% | -15.8% | -0.6% | 15.8µM* | ?
CN1CCC(CNC(=O)Nc2csc3ccccc23)CC1 | 0.3% | -19.4% | 3.2% | ? | 13.0%
Nc1ncc(S(=O)(=O)N2CCN(c3ccccc3)CC2)cn1 | 0.0056µM*[quencher] | 5.6% | -19.3% | 5.3% | 1.3%
COc1ccc(OC)c(Nc2nc3ccccc3nc2-n2nc(C)cc2C)c1 | 0.7% | 12.6µM*[quencher] | 7.7% | -9.8% | ?
CN1C(=O)SC(Nc2ccccc2C(=O)O)C1=O (stereo not given) | -3.1% | -14.2% | -1.9% | -19.6% | -2.2%
CC(=O)N1CCc2cc(Br)cc(S(=O)(=O)CCC(=O)Nc3ccc(C)cc3Cl)c21 | -0.7% | -14.5% | 4.3% | -7.3% | -7.5%
COc1ccc(C(=O)Nc2nc(-c3cccs3)cs2)cc1 | -0.3% | ? | 10.5% | ? | ?
SMILES | TR SRC2 fluor cs | Tau fluor counter | TRb SRC2 PPI | Tau ThT inhib | Tau fibril FP
Cc1ccc(C)c(NC(=O)N2CC=C(c3c[nH]c4ccccc34)CC2)c1 | -1.4% | 25.1µM*[quencher] | -7.7% | ? | 7.3%
Cc1nnc(C)n1N1C(=O)c2cccc3cccc(c23)C1=O | -3.0% | -1.2% | 6.9% | 5.3% | -4.5%
Cc1ccc(C(=O)CSC2=NC(N)=C(C#N)C3(CCCCC3)C2C(N)=O)cc1 (stereo not given) | 1.6% | -26.4% | -2.3% | 25.1µM* | ?
COc1cccc(CC(=O)Nc2ccc3nc(N4CCC(C)CC4)cc(C)c3c2)c1 | -1.7% | 14.1µM*[quencher] | -2.8% | ? | ?
CC(=O)Nc1sc(N)nc1-c1ccccc1 | 0.2% | -5.2% | 4.3% | -14.3% | -1.3%
CCCCNC(=O)c1cnn2c(C)c(Cc3c(F)cccc3Cl)c(C)nc12 | -0.1% | -6.0% | -10.3% | -8.4% | 4.8%
Cc1cc(N2CCCCC2)nc2ccc(NC(=O)c3cccc(Cl)c3)cc12 | -3.2% | 14.1µM*[quencher] | -4.9% | 10µM* | ?
COc1cccc(/C=N/c2oc(-c3ccccc3)cc2C#N)c1O | -3.4% | -27.4% | -11.7% | 14.1µM* | 1.3%
COC(=O)CC1C(C)(C)C(=O)C2CC3=C(CC[C@]4(C)C3=CC(=O)OC4c3ccoc3)[C@@]1(C)C2=O (stereo not given in full) | -0.5% | -0.3% | -6.0% | -2.3% | -1.1%
COc1ccccc1N1CCN(C(=O)CCc2nnc3n(C)c(=O)c4sccc4n23)CC1 | 22.4µM*[quencher] | -9.4% | ? | -9.5% | -5.2%
CCN1C(=O)/C(=C\c2ccco2)C(C(=O)OC)=C1C | -0.3% | -6.1% | -4.1% | ? | -4.2%
O=C(c1ccco1)[C@@H]1[C@@H]2C(=O)N(c3ccc(Br)cc3)C(=O)[C@@H]2C2c3ccccc3C=CN21 (stereo not given in full) | 0.7% | -29.2% | -8.8% | 20µM* | -17.9%
NC(=O)CC(NC(=O)c1ccccc1)c1ccc(NCCc2cccc(F)c2)c([N+](=O)[O-])c1 (stereo not given) | -1.3% | -25.7% | -0.4% | 15.8µM* | -3.8%
COc1ccc(NC(=S)Nc2ccc(C)c(S(=O)(=O)N3CCCCC3)c2)cc1 | 0.5% | 31.6µM*[quencher] | 3.6% | 3.6% | ?
CN1CCc2c(sc3c2C(=O)NC(c2ccc(OC(=O)c4ccccc4)cc2)N3)C1 (stereo not given) | 14.6% | -14.3% | -12.2% | 5.62µM* | ?
Cc1ccc2nc(/C(C#N)=C\c3ccc(Oc4ccc([N+](=O)[O-])cn4)cc3)[nH]c2c1 | -2.2% | ? | 2.0% | 5.01µM* | 3.1%
CCC1CN(C(=O)N2CCC(C(=O)N3CCN(c4ccccc4)CC3)CC2)c2ccccc2O1 (stereo not given) | -3.5% | 11.2µM*[quencher] | 0.6% | ? | ?
COc1ccc(C2=Nc3ccc(C)cc3NC(c3ccc(Cl)cc3)=N2)cc1 | -2.0% | -12.1% | 3.8% | -3.8% | 0.5%
CCOC(=O)CC1=C(C(=O)OCC)C(c2cc(OC)c(OC)cc2OC)C(C#N)=C(N)O1 (stereo not given) | -0.7% | -13.1% | -7.5% | -20.5% | -3.5%
O=C(O)c1ccc(-c2nc(-c3ccc(Cl)c(Cl)c3)cs2)cc1 | -3.9% | -11.4% | 2.2% | -8.4% | -5.9%
N#C/C(=C\c1ccc(-c2cc(Cl)ccc2Cl)o1)C(=O)Nc1ccccc1C(=O)O | -10.4% | -7.0% | 2.1% | 7.08µM* | -3.9%
CCCCOc1ccc(/C=C2/Sc3ccccc3C2=O)cc1 | -0.1% | ? | -24.9% | 3.55µM* | 1.0%
O=C(c1ccc2c(c1)N(Cc1cccc(Cl)c1)C(=O)c1ccccc1S2)N1CCOCC1 | -0.8% | 1.2% | -2.7% | 7.8% | 10.5%
